This is a sample that favours compounds with a hit; in the whole collection about 1.3% have one here.
GLD-1 TGE inh – GLD-1/TGE RNA complex disruptors, primary screen, biochemical, fluorescence polarization | AID 2280, 2010 | purified GLD-1 + fluorescein TGE RNA | inhibition, % at 5.96 µM | hit rate 0.44% among 320,000;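 active = percent inhibition above a per-plate cutoff, the plate mean of test compounds plus 3 SD, cut at about 30% in these data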;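 also: 0% = DMSO wells with GLD-1 and probe and 100% = wells lacking GLD-1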
LANA DNA inh – inhibitors of KSHV C-LANA binding to DNA, primary screen, biochemical, fluorescence polarization, FAM-LBS DNA, MBP-C-LANA, single point | Kaposi's sarcoma herpesvirus LANA C-terminal domain (residues 932-1162) DNA binding | inhibition, % at 9 µM | hit rate 0.078% among 340,000 | AID 504423, 2011;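 active = highest replicate inhibition at or above 60% at 9 µM, even if other replicates fall short; inactive = all replicates below 60% inhibition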;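 also: 0% = neutral control wells and 100% = 4 µM acridine orange control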
Keap1 Nrf2 FP – Keap1-Nrf2 protein-protein interaction inhibitors, primary screen, biochemical, fluorescence polarization, single point; Kelch-like ECH-associated protein 1 (Homo sapiens), Q14145; Keap1 Kelch-Nrf2 peptide fluorescence polarization, 1536-well; inhibition, % at 9.4 µM; hit rate 0.15% among 340,000; AID 504523, 2011; in the data active = inhibition above about 12%;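 also: human Keap1 Kelch domain with fluorescein labeled Nrf2 9mer peptide probe; 0% = neutral control wells and 100% = peptide positive control; higher means more block of Keap1 binding to Nrf2 peptide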
MCL1-BIM inh – inhibitors of MCL1 binding to BIM-BH3, primary screen, biochemical, fluorescence polarization; Induced myeloid leukemia cell differentiation protein Mcl-1 (Homo sapiens), Q07820; GST-MCL1 / FITC-Bim-BH3 fluorescence polarization; inhibition, % at 10.9 µM; hit rate 0.68% among 320,000;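 active = inhibition above the mean inhibition of all tested compounds plus 3 SD, set per campaign, cut at about 40% in these data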;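 also: 0% = DMSO wells and 100% = unlabeled Bim-BH3 peptide control; higher means more loss of mP so more displacement of Bim peptide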
Bcl-xL primary – inhibitors of human Bcl-xL, primary screen, biochemical, fluorescence polarization, HTS | Bcl-2-like protein 1 (Homo sapiens), Q07817 | GST-Bcl-xL / FITC-Bim BH3 peptide fluorescence polarization | inhibition, % at 10.9 µM | hit rate 0.7% among 320,000 | AID 2129, 2009;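 active = inhibition above the mean of all tested compounds plus 3 SD, cutoff set per campaign, cut at about 30% in these data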;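 also: 0% = DMSO wells and 100% = unlabeled Bim-BH3 peptide competitor; inhibitors lower millipolarization by displacing the labeled peptide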
E coli Lon inh – inhibitors of E. coli Lon protease, primary screen, biochemical, fluorescence polarization; purified E. coli Lon protease; inhibition, % at 7.94 µM; hit rate 0.42% among 360,000; in the data active = inhibition above about 13%, passing the limit was not always enough;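 also: 0% = enzyme with probe and DMSO and 100% = no enzyme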
An asterisk follows results filed as active; nt = no result given.

SMILES	GLD-1 TGE inh	LANA DNA inh	Keap1 Nrf2 FP	MCL1-BIM inh	Bcl-xL primary	E coli Lon inh
Cc1cc(-c2csc(NCc3ccccc3)n2)c(C)n1C	nt	-2	-6	nt	nt	-31
Nc1c(S(=O)(=O)O)cc(NC(=O)c2ccccc2)c2c1C(=O)c1ccccc1C2=O	68*	1	-7	109*	72*	16
Cc1cccc(CN2CCN(C3CN(Cc4cn(Cc5ccc(Cl)cc5)nn4)S(=O)(=O)C3)CC2)c1 (stereo unspecified)	nt	nt	nt	nt	nt	2
FC(F)(F)c1ccc(C2Nc3cccc4cccc(c34)N2)cc1	nt	1	-5	nt	nt	-1
CC(C)CCn1c(N2CCCC2)nc2c1c(=O)n(C)c(=O)n2C	3	9	5	2	1	-13
COCOc1cccc(CN2CCC2(C)C(=O)Nc2ccc(C)c(O)c2)c1 (stereo unspecified)	nt	nt	nt	nt	nt	-4
CC1CCCC(C)N1C(=O)CSc1nnnn1-c1cccc2c1CCCC2 (stereo unspecified)	55*	0	0	-1	1	-3
COc1ccc(-c2nc3n(c2C)Cc2ccccc2-3)cc1	4	-1	-7	41*	46*	7
Fc1ccc(C(c2nnnn2CCc2ccccc2)N2CCCc3ccccc32)cc1 (stereo unspecified)	1	0	-6	4	4	2
Cc1nn(C)c(C)c1N1C(=O)c2cccc3c(Br)ccc(c23)C1=O	4	-1	-5	9	14	6
c1ccc(Nc2cccc3c(Nc4ccccc4)cccc23)cc1	7	-1	6	0	0	-4
CC(=O)N1c2ccc(S(=O)(=O)N3CCCC(C(=O)Nc4ccc(F)cc4)C3)cc2CC1C (stereo unspecified)	-1	-1	-1	11	73*	-11
CC(=O)Nc1ccc(S(=O)(=O)Nc2nc3ccccc3nc2Nc2ccc(C(=O)O)c(O)c2)cc1	30	90*	4	nt	nt	14
COc1ccc(C2CC(c3cccs3)=NN2C(=O)CSc2nc(=O)n3cc(C)ccc3n2)cc1 (stereo unspecified)	-3	-1	-4	3	4	-9
O=C(NCc1ccco1)c1cccc2c1C(=O)c1ccc(N3CCC(Cc4ccccc4)CC3)cc1S2(=O)=O	91*	10	-3	nt	nt	-149
COCOCCn1cc(CN2CCS(=O)(=O)N(Cc3ccc(-c4ccc(OC)c(OC)c4)cc3)C(CC(C)C)C2=O)nn1 (stereo unspecified)	nt	nt	nt	nt	nt	-2
Cc1ccc(-c2cc(-c3ccc(C)o3)nc(N)c2C#N)cc1	39*	3	0	45*	32*	-16
O=C1C2C3C=CC(C3)C2C(=O)N1CNc1ccc(O)cc1 (stereo unspecified)	15	nt	nt	34	30*	nt
Cc1cccc2cc3c(N)c(C#N)sc3nc12	1	3	3	30	35*	2
CC1(C)CC(=O)C=C(NNC(=O)c2ccccc2O)C1	53*	4	4	17	16	-5
Clc1ccc(NN(Cc2ccncc2)c2ccc(Cl)cc2)cc1	nt	nt	nt	nt	nt	-8
O=C(CN1C(=O)COc2ccccc21)NCCN1CCOCC1	5	0	-5	-7	3	-2
CCCCNc1c(N)n(CCC)c(=O)[nH]c1=O	25	2	1	22	29	-4
O=C1COc2ccccc2N1Cc1c(F)cccc1Cl	-2	3	1	8	47*	-3
CCCCn1nnnc1C(c1cc2ccccc2o1)N(CCC#N)Cc1ccccc1 (stereo unspecified)	nt	nt	nt	nt	nt	-7
Cc1ccc(Cc2c(-c3ccc(F)cc3)nc3c(Cl)cc(C(F)(F)F)cn23)cc1	nt	nt	nt	nt	nt	-1
CCOC(=O)c1ccc(N2C(=O)C3C(C2=O)C(C(=O)c2ccc(Cl)cc2)N2CCCC32)cc1 (stereo unspecified)	21	15	-5	36	58*	-17
CC1=C(C(=O)N2CCOCC2)CC(CC(=O)NCc2cccs2)C(=O)N1CCC1=CCCCC1 (stereo unspecified)	nt	nt	nt	nt	nt	1
c1ccc(CCn2nnnc2CN2CCCc3ccccc32)cc1	5	-1	2	42*	42*	13
COc1ccc(NC(=O)CN(C)C(=O)c2cccc(S(=O)(=O)Nc3ccc(OC)cc3)c2)cc1	5	0	4	-4	-1	3

Bioassay records as filed in PubChem.
